Bioassay records deposited in PubChem BioAssay by National Center for Advancing Translational Sciences (NCATS).
Only some compounds are listed: those with a hit (about 6% of all), similar ones and a draw of the others.
D1 antagonist = blocks dopamine activation of the human D1 receptor; activity change, negative = inhibition, % at 10 µM; HEK293 TREx D1 cells, calcium flux, dopamine EC80; stronger effect = lower value; AID 504652; hit rate 3.2% among 360,000; in the data active means activity change below about -30%; further: on the % scale 0 is the no-effect control and ±100 the full control effect
Target sequence (P21728 whole entry, looked up): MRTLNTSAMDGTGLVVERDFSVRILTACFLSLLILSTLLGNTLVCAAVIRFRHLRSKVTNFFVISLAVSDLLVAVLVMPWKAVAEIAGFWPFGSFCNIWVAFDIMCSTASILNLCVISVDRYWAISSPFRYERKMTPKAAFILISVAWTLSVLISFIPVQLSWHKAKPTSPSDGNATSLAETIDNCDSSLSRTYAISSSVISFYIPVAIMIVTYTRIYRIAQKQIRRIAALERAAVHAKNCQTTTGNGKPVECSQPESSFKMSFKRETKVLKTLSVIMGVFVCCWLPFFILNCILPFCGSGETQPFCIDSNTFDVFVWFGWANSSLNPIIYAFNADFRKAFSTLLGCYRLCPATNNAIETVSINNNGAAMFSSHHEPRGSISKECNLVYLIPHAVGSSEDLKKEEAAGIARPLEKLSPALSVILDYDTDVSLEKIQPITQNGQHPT
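Inducible Hek293 Trex D1 cells (tetracycline, overnight, 30 C). Calcium dye 30–90 min RT. Antagonist mode: EC80 dopamine added after 180 s compound read.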
D3 ag = D3 dopamine receptor (human) agonism. P35462. D3R DiscoveRx beta-arrestin cells, luminescence, 90 min. max activation, %. hit rate 0.58% among 410,000. AID 652048; in the data active means max activation above about 30%; further: 0% is about no effect
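Cells at 1500/well, incubated overnight, then treated with pinned compounds (dopamine as control) for 90 min at 37 degrees C. DiscoveRx reagent added for 30 - 60 minutes at room temperature; luminescence read.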
D1 ag = human D1 receptor agonism. hit rate 1% among 360,000. activation, % at 2 µM. HEK293 T-REx D1 cells, calcium flux, agonist mode. AID 504660. P21728; in the data active means activation above about 30%; further: 0% is about no effect
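Tetracycline-induced HEK293 TREx D1 cells, force-coupled to calcium signalling, were dye-loaded with a no-wash calcium kit. Compound was pin-added after a 10 s baseline. Fluorescence was read kinetically at 1 cycle/s for 180 s, with calcium rises flagged as agonism.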
D1 potentiator = enhances dopamine response at the human D1 receptor; P21728; AID 504651; HEK293 TREx D1 cells, calcium flux, dopamine EC20 potentiation; potentiation, % at 10 µM; hit rate 0.036% among 360,000; in the data active means potentiation above about 30%; further: 0% is about no effect
DRD3 antagonist = D3 dopamine receptor (human) antagonism | P35462 | D3R cells, DiscoveRx beta-arrestin luminescence, antagonist mode; stronger effect = lower value | max response, negative = inhibition, % | hit rate 2.5% among 360,000 | AID 652054; in the data active means max response below about -50%; inconclusive means no clear call, values can overlap the other calls; further: on the % scale 0 is the no-effect control and ±100 the full control effect
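Cells plated overnight at 1500 cells/well, then exposed to library compounds with dopamine controls for 90 minutes at 37 degrees C. DiscoveRx reagent added for 30–60 minutes at room temperature; luminescence read, quantitative HTS format.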
The depositor's hits bear a star.

O=C(NCc1noc2ccccc12)N1CCN(c2ccccc2)CC1 was read as D1 antagonist -7, D3 ag -4, D1 ag 0 and D1 potentiator -2.
For COCCNCCCCOc1ccc(Br)cc1C the results were D1 antagonist -17, D3 ag -31, D1 ag 11, D1 potentiator -8 and DRD3 antagonist 0.
For O=C(CN1CCN(c2ccc(O)cc2)CC1)Nc1ccc2c(c1)OCCO2 the results were D1 antagonist 2, D3 ag 30*, D1 ag 1, D1 potentiator -10 and DRD3 antagonist 4.
Screening CSc1ccc(CN2CCc3c([nH]c4ccccc34)C2)cc1 returned D1 antagonist 2, D3 ag -11, D1 ag 0, D1 potentiator -5 and DRD3 antagonist inconclusive.
Screening Cc1c(Br)cc(F)c([S+](=O)([O-])N2CCN([S+](=O)([O-])c3ccc4c(c3)OCCO4)CC2)c1F returned D1 antagonist -29, D1 ag 1 and D1 potentiator 3.
O=C(CN(Cc1ccccc1)C1=NCCS1)c1ccc(Cl)cc1 was read as D1 antagonist 2, D3 ag -12, D1 ag 2, D1 potentiator 4 and DRD3 antagonist -64*.
Cc1onc(-c2c(F)cccc2Cl)c1C(=O)NCc1ccccn1 was read as D1 antagonist -39*, D3 ag -4, D1 ag 3, D1 potentiator 4 and DRD3 antagonist 15.
COc1ccc(C)cc1NC(=O)Nc1ccc2c(c1)CCC2 was read as D1 antagonist -44*, D3 ag -11, D1 ag 0, D1 potentiator -4 and DRD3 antagonist inconclusive.
`O=C(CSc1nc2c(cnn2-c2ccc(F)cc2)c(=O)[nH]1)Nc1ccc(Br)cc1` gave D1 antagonist 0, D3 ag -1, D1 ag 0 and D1 potentiator 0.
For O=C(NCCc1ccc(Cl)cc1)Nc1ccc(F)cc1 the results were D1 antagonist -12, D3 ag -23, D1 ag 13, D1 potentiator -8 and DRD3 antagonist -21.
For O=C(NCc1cccs1)C1CCC(CNS(=O)(=O)c2ccccc2)CC1 (configuration not stated) the results were D1 antagonist -33*, D3 ag 2, D1 ag 2, D1 potentiator -8 and DRD3 antagonist 6.
Screening CC(CN1CCCCC1)OC(=O)C(C)(c1ccccc1)c1ccccc1 (configuration not stated) returned D1 antagonist 15, D3 ag -5, D1 ag 4, D1 potentiator -2 and DRD3 antagonist -53*.
O=C(C=P(c1ccccc1)(c1ccccc1)c1ccccc1)c1ccccc1-c1ccccc1C(=O)C=P(c1ccccc1)(c1ccccc1)c1ccccc1 was read as D3 ag -3 and DRD3 antagonist -89*.
For O=C(c1ccc(Cl)cc1)N(Cc1ccco1)Cc1ccco1 the results were D1 antagonist -9, D3 ag 3, D1 ag 5 and D1 potentiator -2.
For O=C(N/N=C/c1cc(Cl)cc([N+](=O)[O-])c1O)c1ccc2c(c1)OCO2 the results were D1 antagonist -12, D3 ag -26, D1 ag -2, D1 potentiator 12 and DRD3 antagonist -67*.
CN1CCN(C(=O)C2(NC(=O)Nc3cccc(F)c3)CCCCC2)CC1 was read as D1 antagonist -30*, D3 ag -2, D1 ag 3, D1 potentiator -4 and DRD3 antagonist -29.
Screening O=C(NC1CCCCC1)c1ccc(Cn2c(SCc3cccc(F)c3)nc3cccnc32)cc1 returned D1 antagonist -65*, D3 ag -11, D1 ag 0 and D1 potentiator 0.
Screening O=[N+]([O-])c1cccc(SSc2cccc([N+](=O)[O-])c2)c1 returned D3 ag -28 and DRD3 antagonist -69*.
O=C(Nc1cc(S(=O)(=O)N2CCCCC2)ccc1Cl)c1ccccc1NS(=O)(=O)c1ccc(F)cc1 was read as D1 antagonist -33*, D3 ag 2, D1 ag 17, D1 potentiator -3 and DRD3 antagonist 0.
`Cc1ccc(S(=O)(=O)Nc2cc(Cl)ccc2-n2cncn2)cc1` gave D1 antagonist -38*, D3 ag 6, D1 ag 1, D1 potentiator 2 and DRD3 antagonist -4.
`COc1ccc(CNC(=O)CSc2nc(-c3ccc(OC)c(OC)c3)cc(C(F)(F)F)n2)cc1` gave D1 antagonist 0, D3 ag 6, D1 ag 3 and D1 potentiator -1.
For Nc1c(-c2nc(-c3ccc4c(c3)OCO4)cs2)c2ccccn2c1C(=O)c1ccc(Cl)cc1 the results were D1 antagonist 9, D3 ag -3, D1 ag 0 and D1 potentiator -1.
`COC(=O)c1sc2cc([N+](=O)[O-])cc(SCC(C)C)c2c1N` gave D1 antagonist -4, D3 ag 0, D1 ag 91*, D1 potentiator 9 and DRD3 antagonist -3.
For COc1ccc(S(=O)(=O)NCc2cn3c(C)csc3n2)cc1F the results were D1 antagonist -49*, D3 ag 2, D1 ag 3, D1 potentiator -2 and DRD3 antagonist 16.
`CCn1c(=O)c2cc(C(=O)N3CCN(c4cccc(OC)c4)CC3)sc2c2ccccc21` gave D1 antagonist 8, D3 ag -10, D1 ag 2 and D1 potentiator -3.
Screening Cn1c2ccccc2c2nnc(SCC(=O)Nc3cccc(C(=O)O)c3)nc21 returned D1 antagonist 45, D3 ag -3, D1 ag 4, D1 potentiator 6 and DRD3 antagonist -19.
Screening Cc1ccc(Nc2nc(CSc3nnnn3-c3ccccc3)cs2)cc1 returned D1 antagonist 5, D3 ag 2, D1 ag 1, D1 potentiator -3 and DRD3 antagonist 1.
For O=C(C=Cc1ccccc1)c1cccs1 the results were D3 ag 4 and DRD3 antagonist -3.
`O=C(CCN1CCN(c2ccccc2F)CC1)Nc1ccccc1F` gave D1 antagonist 6, D3 ag 32*, D1 ag 0, D1 potentiator -7 and DRD3 antagonist -25.
